Records with an inconclusive call do not appear. Active and inactive are the calls of the source. The call rests on the fitted dose curve; in most records, active means well fitted curve in the direction sought with a large enough effect in the signal ratio; inconclusive means small, poorly fitted or top-dose-only effect, or effect the other way, or a change in a side signal; inactive means no such curve, though single readings can be large or run the other way; the % refers to the signal ratio.
Assay: qHTS Assay for Modulators of Human Peripheral Myelin Protein 22 (PMP22) Expression/Activity (AID 1967)
Details: Cell-based PMP22 reporter, dual-color luciferase ratio, mouse Pmp22 promoter in mouse Schwann cells; series mostly up to 115 µM
Excerpt: Charcot-Marie-Tooth-Association [CMTA]
NIH Chemical Genomics Center [NCGC]
Charcot-Marie-Tooth (CMT) disease was first characterized by Jean-Martin Charcot and Pierre Marie in France and, independently, by Howard Henry Tooth in England in 1886. CMT is one of the most common inherited neurological diseases, affecting about 125,000 Americans. […] The most common cause of CMT is known as CMT1A, and is caused by a duplication of the PMP22 gene, leading to over-expression of this protein. PMP22 is a glycosylated intrinsic membrane protein accounting for 2-5% of the myelin protein content and over-expression leads to demyelination and subsequently axonal loss.
A cell-based assay for PMP22 expression modulation was developed by Drs. Ned Mantei and Ueli Suter on behalf of the CMTA. This assay employs a mouse Schwann cell line, MSC80 (Boutry et al., 1992), that was engineered to have the mouse Pmp22 promoter driving expression of a green light-emitting click beetle luciferase (CBG68; Chroma-Gl developed by Promega Corp). A red light-emitting click beetle luciferase (CBR; developed by Promega Corp: CBG68 and CBR differ by only a few amino acids within the D-luciferin binding pocket) under control of the EF-alpha promoter is also stably expressed in the same cells for use as an internal control for nonspecific promoter- or reporter-based effects.
NCGC Assay Protocol Summary:
Cells were seeded in white solid 1536-well plates at between 500-750 cells/4uL in DMEM medium containing 10% FBS, w/o phenol red. After overnight incubation at 37 degree Celsius/5% C02, 23 nL of compounds or DMSO were delivered to each well using a pin tool, followed by 24h-incubation at 37 degree Celsius/5% C02. Then 4 uL Chroma-Glo luminescent substrate mix (Promega) was added to each well. Luminescence was measured on a ViewLux plate reader (Perkin Elmer) using a 540/25 nm filter for green luminescence and a 618/8 nm filter for red luminescence. The green and red luminescent signals were corrected for red and green luminescence filter overlap using filter calibration constants (determined using control cell lines expressing either the green or red CBLuc reporters using the procedures given in Davis et al., 2007). The %Activity was determined from the ratio of corrected green/red luminescent values. Green luminescent and ratio %Activity was determined by normalizing to the signal between of untreated cells (0% Activity)
Keywords: luminescence, PMP22, CMT1A, NCGC, CMTA, qHTS
Concentration-response curves were fitted to the signals arising from the green luminescence (PMP22 promoter driven expression) and the red luminescence (control promoter) as well as the calculated ratio. The concentration-effect curves were then classified based on curve quality (r2), response magnitude and degree of measured activity.

| Compound | outcome |
| --- | --- |
| CCCN1CCCC(c2cccc(O)c2)C1 (stereo not given) | inactive |
| CCN1C[C@]2(C)CC[C@H](O)[C@@]34[C@@H]5C[C@@H]6[C@@H](OC)C[C@@](O)(C5[C@H]6O)[C@@H](C[C@@H]23)[C@@H]14 | inactive |
| COC(=O)C(N)CCCN=C(N)N[N+](=O)[O-] (stereo not given) | inactive |
| C[N+]1(C)C2CC(OC(=O)C(CO)c3ccccc3)CC1C1OC12 (stereo not given) | inactive |
| Oc1ccc2c3c1O[C@H]1[C@@H](O)CC[C@@]4(O)C(C2)N(CC2CCC2)CCC314 (stereo not given in full) | inactive |
| NC(Cn1ccc(=O)[nH]c1=O)C(=O)O (stereo not given) | inactive |
| CCNC(=O)[C@H]1O[C@@H](n2cnc3c(N)ncnc32)[C@H](O)[C@H]1O | inactive |
| CCCN(CCC)C(=O)Cc1c(-c2ccc(Cl)cc2)nc2c(Cl)cc(Cl)cn12 | inactive |
| Nc1ncnc2c1ncn2[C@@H]1O[C@H](COP(=O)(O)CP(=O)(O)OP(=O)(O)O)[C@H](O)[C@H]1O | inactive |
| CCCN1CCC[C@@H]2Cc3n[nH]cc3C[C@H]21 | inactive |
| C[C@H]1OC[C@@H](C[N+](C)(C)C)O1 | inactive |
| C[C@H]1C2Cc3ccc(O)cc3[C@]1(C)CCN2CC1CC1 | inactive |
| C[C@@H]1O[C@@H](O[C@H]2C[C@@H](O)[C@]3(CO)[C@H]4[C@H](O)C[C@]5(C)[C@@H]([C@@H]6COC(=O)C6)CC[C@]5(O)[C@@H]4CC[C@]3(O)C2)[C@H](O)[C@H](O)[C@H]1O | inactive |
| C[C@]12CC[C@H]3[C@@H](CCC4C[C@H](O)CC[C@@]43C)[C@@H]1CC[C@@H]2O (stereo not given in full) | inactive |
| CN1CCC23CCCC[C@H]2C1Cc1ccc(O)cc13 (stereo not given in full) | inactive |
| C#CCN(C)C(C)Cc1ccccc1 (stereo not given) | inactive |
| CC12CCC3C(CCC4=C(O)C(=O)CCC43C)C1CCC2=O (stereo not given) | inactive |
| C=CCN1CC[C@@]2(C)c3cc(O)ccc3CC1[C@@H]2C | inactive |
| CCCN1CCC[C@@H](c2cccc(C#N)c2)C1 | inactive |
| COc1ccc2c3c1O[C@H]1C(=O)CC[C@@]4(O)C(C2)N(CC2CC2)CCC314 (stereo not given in full) | inactive |

Reference: PubChem BioAssay (NCATS)
